{
  "source": "PubChem BioAssay (EPA / NIEHS)",
  "note": "Calls of active or inactive are those of the source. How the source made its calls: active means hit-call score of the fitted dose curve at least 0.9, where 1 is the maximum; inactive means score below 0.9.",
  "data": [
    {"assay": "ATG_GRE_CIS: Attagene CIS-FACTORIAL HepG2 Assay for human Glucocorticoid Response Elements (GRE) (AID 2282947)", "conditions": "HepG2 GRE cis-reporter, Attagene multiplex mRNA; actives raise or lower the signal", "method": "ATG_CIS is a cell-based, multiplexed-readout assay that uses HepG2, a human liver cell line, with measurements taken at 24 hours after chemical dosing in a 24-well plate.ATG_GRE_CIS is one of 52 assay component(s) measured or calculated from the ATG_CIS assay. It is designed to make measurements of mRNA induction, a form of inducible reporter, as detected with fluorescence intensity signals by Reverse transcription polymerase chain reaction (RT-PCR) and Capillary electrophoresis technology.Data from the assay component ATG_GRE_CIS was analyzed into 1 assay endpoint. This assay endpoint, ATG_GRE_CIS, was analyzed with bidirectional fitting relative to DMSO as the negative control and baseline of activity. Using a type of inducible reporter, measures of mRNA for gain or loss-of-signal activity can be used to understand the reporter gene at the transcription factor-level as they relate to the gene NR3C1. Furthermore, this assay endpoint can be referred to as a primary readout, because this assay has produced multiple assay endpoints where this one serves a reporter gene function. To generalize the intended target to other relatable targets, this assay endpoint is annotated to the nuclear receptor intended target family, where the subfamily is steroidal.\nHuman liver HepG2 cells are transiently transfected with multiple reporter transcription units (MRTUs) in 6-well plates using FuGene 6 reagent (Roche; 3 ml FuGene/1 mg DNA). The MRTU constructs are regulated by a cis-regulating element (promoter). […] A major difference between the CIS and TRANS system is that in CIS activities of endogenous TFs are measured, whereas the TRANS assay evaluates changes in activities of exogenous, chimeric NR-Gal4 proteins. […] At the end of 24 hour incubation, total RNA was isolated using TriZol reagent (Invitrogen). The isolated RNA is then reverse-transcribed using oligo(dT) primer and Mo-MLV reverse transcriptase (Invitrogen) with DNAse I (Ambion) treatment for 30 min. The one-tenth of the produced cDNA was amplified by PCR using Taq DNA polymerase (Invitrogen) and two reporter sequence-specific primers. The PCR products were fluorescently labeled by primer extension with 6-arboxyfluorescein (6-FAM) 5'-labeled reporter sequence-specific primer (2 min at 95 C, 20 s at 68 C and 10 min at 72 C) and these products were digested with 5U of HpaI (New England Biolabs) for 2h at 37 C. The fragments were purified using Qiaquick PCR columns (Qiagen), analyzed on an ABI 3130xL genetic analyzer (Applied Biosystems) with peak positions identified by using a set of X-rhodamine (ROX)-labeled MapMarker1000 molecular weight standards (BioVentures). The raw capillary electrophoresis data was processed using Attagraph software (Attagene).", "values": [
      {"compound": "CCN(CC)c1ccc(C(=C2C=CC(=[N+](CC)CC)C=C2)c2ccc(S(=O)(=O)O)cc2S(=O)(=O)[O-])cc1", "outcome": "inactive"},
      {"compound": "C[C@H]1C[C@H]2[C@@H]3CCC4=CC(=O)C=C[C@]4(C)[C@@]3(F)[C@@H](O)C[C@]2(C)[C@@]1(O)C(=O)COP(=O)(O)O", "AC50": "0.0823 µM (active)"},
      {"compound": "O=C(O)c1cccc([N+](=O)[O-])c1", "outcome": "inactive"},
      {"compound": "Nc1cc([N+](=O)[O-])ccc1O", "outcome": "inactive"},
      {"compound": "Cc1ccc(C(C)C)cc1O", "outcome": "inactive"},
      {"compound": "Cc1ccc(C=O)cc1", "outcome": "inactive"},
      {"compound": "CN(C)CCOCCN(C)C", "outcome": "inactive"},
      {"compound": "NCCCN1CCOCC1", "outcome": "inactive"},
      {"compound": "C=CC(=O)OCC(O)COc1ccccc1", "note": "(stereo not given)", "AC50": "67.3 µM (active)"},
      {"compound": "CCc1ccc(C=O)cc1", "outcome": "inactive"},
      {"compound": "NC(=O)c1ccccc1Cl", "outcome": "inactive"},
      {"compound": "O=S(=O)(O)c1cccc2c(S(=O)(=O)O)cccc12", "outcome": "inactive"},
      {"compound": "Clc1ccc2c(c1)C(N1CCNCC1)=Nc1ccccc1O2", "outcome": "inactive"},
      {"compound": "CC(=O)O[C@H](CC(=O)[O-])C[N+](C)(C)C", "outcome": "inactive"},
      {"compound": "CCc1c(C)cc(N)c(CC)c1N", "outcome": "inactive"},
      {"compound": "CC(C)(C)C(=O)c1ccccc1", "outcome": "inactive"},
      {"compound": "Cc1cc(C2(c3cc(C)c(O)cc3C)OS(=O)(=O)c3ccccc32)c(C)cc1O", "outcome": "inactive"},
      {"compound": "CC(C)=CCC[C@H](C)CC=O", "outcome": "inactive"},
      {"compound": "COc1c(Cl)c(Cl)c(Cl)c(Cl)c1Cl", "outcome": "inactive"},
      {"compound": "Cc1ccc(C(=O)O)o1", "outcome": "inactive"},
      {"compound": "COc1ccc(OC)c(OC)c1", "outcome": "inactive"},
      {"compound": "CC(CCO)CCc1ccccc1", "note": "(stereo not given)", "outcome": "inactive"},
      {"compound": "CCCCCCCCCOC(C)=O", "outcome": "inactive"},
      {"compound": "CCCCCCCCCCCCCC(=O)O", "outcome": "inactive"},
      {"compound": "CC(=O)[O][Al][O]C(C)=O", "outcome": "inactive"},
      {"compound": "Cc1ncc([N+](=O)[O-])n1C", "outcome": "inactive"},
      {"compound": "Cc1cccc(Nc2ccccc2C(=O)O)c1C", "outcome": "inactive"},
      {"compound": "CC1=CC(=O)NS(=O)(=O)O1", "outcome": "inactive"},
      {"compound": "Clc1ccc(Cl)c(Cl)c1Cl", "outcome": "inactive"},
      {"compound": "CC1(C)[C@H](C(=O)OCc2cccc(Oc3ccccc3)c2)[C@@H]1C=C(Cl)Cl", "outcome": "inactive"},
      {"compound": "CCCCCCCCCCCCCCCC(=O)O", "outcome": "inactive"},
      {"compound": "ClCCCl", "outcome": "inactive"},
      {"compound": "CCCCC(CC)COC(=O)/C=C\\C(=O)OCC(CC)CCCC", "note": "(stereo not given)", "outcome": "inactive"},
      {"compound": "COC(=O)c1ccc(C)cc1", "outcome": "inactive"},
      {"compound": "CCCCCC(=O)OCCc1ccccc1", "outcome": "inactive"},
      {"compound": "Cc1ccc2ccccc2n1", "outcome": "inactive"},
      {"compound": "CN(C)c1ccc(O)c2c1C[C@H]1C[C@H]3[C@H](N(C)C)C(=O)C(C(N)=O)=C(O)[C@@]3(O)C(=O)C1=C2O", "outcome": "inactive"},
      {"compound": "Nc1ccc(S(=O)(=O)O)c(N)c1", "outcome": "inactive"},
      {"compound": "O=C(OCc1ccccc1)C(=O)OCc1ccccc1", "outcome": "inactive"},
      {"compound": "CNC(=O)Oc1ccc2c(c1)[C@]1(C)CCN(C)[C@@H]1N2C", "outcome": "inactive"}
    ]}
  ]
}
